# Inconclusive results are not listed. Where a call stands in place of a potency, no number is given. A structure can be active in one record and inactive in another. Calls of active or inactive are those of the source. Unless noted, calls come from the whole dose curve; as a rule, active = well fitted curve in the direction sought with a large enough effect in the repeat runs; inconclusive = weak or mixed curves; inactive = no such curve, though single readings can be large; an effect the other way counts as inactive or inconclusive.
# How the values were obtained:
# [1] = Human pregnane X receptor (PXR) small molecule agonists, qHTS cell viability counter screen (AID 1346977); note: nearly all actives have a fitted effect of over 50% in size
# Summary of the method: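 PXR-Luc HepG2 cells (2,000/well, 5% charcoal-stripped FBS) preincubated 5 hr, then exposed to compounds 24 hr at 37 C. Viability read in the same wells by CellTiter-Fluor fluorescence, reagent added at 23 hr, 1 hr incubation.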
# [2] = Caspase-3/7 induction in HepG2 cells by small molecules, qHTS assay (AID 1346978); note: nearly all actives have a fitted effect of over 15% in size
# Summary of the method: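 Wild-type HepG2 cells (2,000/well) were settled 5 h at 37 C, 5% CO2, then exposed to compounds in DMSO for 17 h. Caspase-3/7 activity was read by luminescence 30 min after adding Caspase-Glo 3/7 reagent at room temperature.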
# [3] = Caspase-3/7 induction in CHO-K1 cells by small molecules, qHTS assay (AID 1346980); note: nearly all actives have a fitted effect of over 15% in size
# Summary of the method: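 Wild-type cells were seeded at 1,500 per well and settled 5 hr at 37 C, 5% CO2, then exposed to DMSO-dissolved compounds for 17 hr. Caspase-Glo 3/7 reagent was added, and luminescence was read after 30min at room temperature.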
# [4] = Caspase-3/7 induction in HepG2 cells by small molecules, qHTS cell viability counter screen (AID 1346981); note: series mostly up to about 92 µM; nearly all actives have a fitted effect of over 30% in size
# Summary of the method: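 Treatment of HepG2 cells with DMSO-delivered compounds ran 16 hr at 37 C following a 5-hr pre-incubation of 2,000 cells/well. CellTiter-Fluor fluorescence, read after 1 hr, served as the viability measure in a qHTS format.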
# [5] = molecular target: Nuclear receptor subfamily 1 group I member 2 (Homo sapiens) (UniProt O75469); experiment: Human pregnane X receptor (PXR) small molecule agonists, qHTS assay (AID 1346982); note: nearly all actives have a fitted effect of over 35% in size; note: potency is the fitted concentration of half-maximal effect
# Summary of the method: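 Stable HepG2 line reporting PXR-mediated CYP3A4 expression via luciferase. Treatment: 24 hr with compounds in DMSO at 37 C. Detection: ONE-Glo luminescence.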
# [6] = molecular target: Nuclear receptor subfamily 1 group I member 2 (Rattus norvegicus) (UniProt Q9R1A7); experiment: Rat pregnane X receptor (rPXR) activation by small molecules, qHTS assay (AID 1346983); conditions: rPXR luciferase reporter cells, One-Glo luminescence, 24 h; stronger effect = higher value; note: nearly all actives have a fitted effect of over 20% in size
# Summary of the method: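 Cell-based rPXR luciferase reporter assay, 2,000 cells per well, rested 5hr at 37 C before compound addition in DMSO, then 24 hr at 37 C. One-Glo reagent was added and luminescence read after 30 min at room temperature.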
# [7] = molecular target: Nuclear receptor subfamily 1 group I member 2 (Homo sapiens) (UniProt O75469); experiment: CYP3A4 induction through human pregnane X receptor (PXR) by small molecules, qHTS assay (AID 1346984); note: nearly all actives have a fitted effect of over 40% in size
# Summary of the method: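 After 24 h at 37C with compound, DPX-2 cells (HepG2, co-transfected PXR response element and CYP3A4 promoter-luciferase) got 3uM final P450-Glo Luciferin-IPA for 3 h; One-Glo luminescence followed.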
# [8] = molecular target: Nuclear receptor subfamily 1 group I member 2 (Homo sapiens) (UniProt O75469); experiment: Human pregnane X receptor (PXR) activation by small molecules, qHTS assay (AID 1346985); note: nearly all actives have a fitted effect of over 40% in size
# Summary of the method: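 DPX-2 cells (HepG2 co-transfected with a PXR response element and a CYP3A4-promoter luciferase construct) were seeded at 2,000 per well, rested 5 hr at 37C, then exposed to DMSO-dissolved compounds for 24 hr. Activation was read as luciferase luminescence.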
# [9] = molecular target: Acetylcholinesterase (Homo sapiens) (UniProt P22303); experiment: Acetylcholinesterase (AChE) small molecule antagonists: colormetric cell-based qHTS assay (AID 1347395; calls by dose curve; note: nearly all actives have a fitted effect of over 30% in size; note: potency is the fitted concentration of half-maximal effect)
# Summary of the method: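 SH-SY5Y cells attached overnight, exposed to compound 30 min at 37 C, then given DTNB/acetylthiocholine; after 90 min at 37 C, colorimetric thiocholine read gives cellular AChE activity.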
# [10] = molecular target: Acetylcholinesterase (Homo sapiens) (UniProt P22303); experiment: Acetylcholinesterase (AChE) small molecule antagonists: enzyme-based qHTS assay (AID 1347397; calls by dose curve; note: nearly all actives have a fitted effect of over 55% in size); conditions: Potency: AChE enzyme activity inhibition; outcome: AChE enzyme activity inhibition
# Summary of the method: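 Compound or DMSO vehicle was pin-transferred onto recombinant human AChE (50 mU/mL as dispensed) and left 30 min at room temperature. Acetylthiocholine with DTNB then started the reaction, read colorimetrically 10 min later.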
# [11] = molecular target: Acetylcholinesterase (Homo sapiens) (UniProt P22303); experiment: Acetylcholinesterase (AChE) small molecule antagonists: fluorescence cell-based qHTS assay (AID 1347398; calls by dose curve; note: nearly all actives have a fitted effect of over 50% in size); conditions: Potency: AChE activity; outcome: AChE activity
# Summary of the method: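 Using neuroblastoma SH-SY5Y cells as the enzyme source, test chemicals are preincubated 30 min at 37 C; AChE-driven acetylthiocholine cleavage is then quantified by thiocholine-dependent Thiolite Green fluorescence after 40 min at room temperature.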
# [12] = molecular target: Acetylcholinesterase (Homo sapiens) (UniProt P22303); experiment: Acetylcholinesterase (AChE) small molecule antagonists: enzyme-based qHTS assay with human liver microsomes (AID 1347399; calls by dose curve; note: nearly all actives have a fitted effect of over 60% in size); conditions: Potency: qHTS inhibition; outcome: qHTS inhibition
# Summary of the method: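 Recombinant human AChE (50 mU/mL in the enzyme mix) and human liver microsomes (0.25 mg/mL final) were preincubated with compound and NADPH (0.25 mg/mL final) for 30 min at 37 C. Acetylthiocholine/DTNB was then added; thiocholine was read colorimetrically after 10 min at room temperature.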
# [13] = molecular target: Cytochrome P450 2D6 (Homo sapiens) (UniProt P10635); experiment: Cytochrome P450 Family 2 Subfamily D Member 6 (CYP2D6) small molecule antagonists: luciferase reporter qHTS assay (AID 1671196); note: nearly all actives have a fitted effect of over 50% in size; note: potency is the fitted concentration of half-maximal effect
# Summary of the method: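 Chemicals tested for interference with CYP2D6 activity; proluciferin substrate, NADPH regeneration, 1 h at room temperature, luminescent detection.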
# [14] = molecular target: Cytochrome P450 2C19 (Homo sapiens) (UniProt P33261); experiment: Cytochrome P450 Family 2 Subfamily C Member 19 (CYP2C19) small molecule antagonists: luciferase reporter qHTS assay (AID 1671197); note: nearly all actives have a fitted effect of over 65% in size; note: potency is the fitted concentration of half-maximal effect
# Summary of the method: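 CYP2C19 P450-Glo, 1536-well qHTS. Cpd + enzyme/proluciferin substrate 10 min RT; + NADPH regen, 37C 1 h; stop with luciferin detection reagent, 20 min RT, luminescence (RLU). Pos ctrl ketoconazole.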
# [15] = molecular target: Cytochrome P450 2C9 (Homo sapiens) (UniProt P11712); experiment: Cytochrome P450 Family 2 Subfamily C Member 9 (CYP2C9) small molecule antagonists: luciferase reporter qHTS assay (AID 1671198); note: series mostly up to about 120 µM; nearly all actives have a fitted effect of over 50% in size
# Summary of the method: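 CYP2C9 activity was measured with a P450-Glo proluciferin substrate. Enzyme–substrate mix was held with compound for 10 min at room temperature, then NADPH regeneration solution was added for 1 h at 37C. Luciferin product was read as luminescence.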
# [16] = molecular target: Cytochrome P450 1A2 (Homo sapiens) (UniProt P05177); experiment: Cytochrome P450 Family 1 Subfamily A Member 2 (CYP1A2) small molecule antagonists: luciferase reporter qHTS assay (AID 1671199); note: nearly all actives have a fitted effect of over 50% in size; note: potency is the fitted concentration of half-maximal effect
# Summary of the method: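 Read-out is luminescence from luciferin detection reagent (20 min) proportional to CYP1A2 activity; compounds in DMSO preincubated 10 min with enzyme and proluciferin substrate, then NADPH regeneration solution, 1 h, room temperature.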
# [17] = molecular target: Voltage-gated inwardly rectifying potassium channel KCNH2 (Homo sapiens) (UniProt Q12809); experiment: Human Ether-a-go-go-Related Gene (hERG) channel small molecule antagonists: fluorescence cell-based qHTS assay (AID 1671200)
# Summary of the method: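 hERG-U2OS cells plated overnight at 37 C, loaded with FluxOR II dye 1 h at RT in dark; after 10 min, thallium stimulus added. Fluorescence (480/540 nm) read kinetically for 2 min at 1 s intervals.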
# [18] = molecular target: Cytochrome P450 3A4 (Homo sapiens) (UniProt P08684); experiment: Cytochrome P450 Family 3 Subfamily A Member 4 (CYP3A4) small molecule antagonists: luciferase reporter qHTS assay (AID 1671201)
# Summary of the method: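 P450-Glo CYP3A4 luminescent assay: compounds preincubated 10 min at room temperature with enzyme and proluciferin substrate, NADPH regeneration added, 1 h room-temperature reaction, stopped with luciferin detection reagent; luminescence read after 20 min. Ketoconazole positive control.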
# [19] = Caspase-3/7 induction in CHO-K1 cells by small molecules, qHTS cell viability counter screen (AID 1346979); note: nearly all actives have a fitted effect of over 35% in size
# Summary of the method: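 Wild-type CHO-K1 cells (1,500/well) treated with compound after 5 h plating; after 16 h at 37C, viability read as CellTiter-Fluor fluorescence following 1 h reagent incubation, in the same wells as the caspase read.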
# Sequence of Voltage-gated inwardly rectifying potassium channel KCNH2 (Homo sapiens) (Q12809 whole entry, looked up): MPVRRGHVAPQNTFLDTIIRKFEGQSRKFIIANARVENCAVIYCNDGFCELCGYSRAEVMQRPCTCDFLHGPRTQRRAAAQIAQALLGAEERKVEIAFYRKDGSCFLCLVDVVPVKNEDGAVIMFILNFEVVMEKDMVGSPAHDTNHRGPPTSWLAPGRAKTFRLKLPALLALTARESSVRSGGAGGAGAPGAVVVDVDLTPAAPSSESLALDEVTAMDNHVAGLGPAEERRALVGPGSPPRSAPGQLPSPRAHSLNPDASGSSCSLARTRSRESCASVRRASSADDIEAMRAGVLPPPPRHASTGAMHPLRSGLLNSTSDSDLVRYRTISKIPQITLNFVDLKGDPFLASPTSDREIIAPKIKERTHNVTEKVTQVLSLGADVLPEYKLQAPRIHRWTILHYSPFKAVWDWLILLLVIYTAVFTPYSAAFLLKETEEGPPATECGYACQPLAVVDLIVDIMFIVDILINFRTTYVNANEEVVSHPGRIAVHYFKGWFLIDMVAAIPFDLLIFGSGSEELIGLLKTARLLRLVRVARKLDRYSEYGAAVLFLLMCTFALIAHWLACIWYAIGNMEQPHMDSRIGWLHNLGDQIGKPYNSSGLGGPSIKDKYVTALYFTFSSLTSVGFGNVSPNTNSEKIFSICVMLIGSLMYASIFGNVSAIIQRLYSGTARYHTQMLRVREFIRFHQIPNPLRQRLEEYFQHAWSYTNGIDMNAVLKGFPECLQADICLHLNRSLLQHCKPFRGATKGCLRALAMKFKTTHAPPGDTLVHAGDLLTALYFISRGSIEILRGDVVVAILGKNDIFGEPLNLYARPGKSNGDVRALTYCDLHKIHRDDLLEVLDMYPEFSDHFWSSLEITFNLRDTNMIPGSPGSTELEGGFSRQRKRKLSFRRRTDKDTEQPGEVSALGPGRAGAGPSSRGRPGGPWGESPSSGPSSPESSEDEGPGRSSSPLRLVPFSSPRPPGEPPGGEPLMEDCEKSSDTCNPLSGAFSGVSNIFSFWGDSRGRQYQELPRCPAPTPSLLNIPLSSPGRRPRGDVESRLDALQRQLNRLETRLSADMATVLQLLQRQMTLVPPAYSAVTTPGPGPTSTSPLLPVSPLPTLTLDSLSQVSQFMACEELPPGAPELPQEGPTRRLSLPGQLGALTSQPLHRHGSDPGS
# Sequence of Nuclear receptor subfamily 1 group I member 2 (Homo sapiens) (O75469 whole entry, looked up): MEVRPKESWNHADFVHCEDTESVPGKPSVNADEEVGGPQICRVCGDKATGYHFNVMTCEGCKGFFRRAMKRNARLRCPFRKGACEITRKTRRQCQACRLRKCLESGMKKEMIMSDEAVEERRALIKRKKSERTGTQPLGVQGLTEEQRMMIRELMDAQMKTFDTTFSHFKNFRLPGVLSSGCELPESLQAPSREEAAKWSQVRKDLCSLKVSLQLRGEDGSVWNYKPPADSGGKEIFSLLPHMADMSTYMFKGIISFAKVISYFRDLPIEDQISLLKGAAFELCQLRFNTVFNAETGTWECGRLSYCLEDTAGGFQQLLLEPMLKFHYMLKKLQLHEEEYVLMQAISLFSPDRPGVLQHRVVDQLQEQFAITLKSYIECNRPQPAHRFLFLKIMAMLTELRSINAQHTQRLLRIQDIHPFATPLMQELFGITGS
# Sequence of Cytochrome P450 3A4 (Homo sapiens) (P08684 whole entry, looked up): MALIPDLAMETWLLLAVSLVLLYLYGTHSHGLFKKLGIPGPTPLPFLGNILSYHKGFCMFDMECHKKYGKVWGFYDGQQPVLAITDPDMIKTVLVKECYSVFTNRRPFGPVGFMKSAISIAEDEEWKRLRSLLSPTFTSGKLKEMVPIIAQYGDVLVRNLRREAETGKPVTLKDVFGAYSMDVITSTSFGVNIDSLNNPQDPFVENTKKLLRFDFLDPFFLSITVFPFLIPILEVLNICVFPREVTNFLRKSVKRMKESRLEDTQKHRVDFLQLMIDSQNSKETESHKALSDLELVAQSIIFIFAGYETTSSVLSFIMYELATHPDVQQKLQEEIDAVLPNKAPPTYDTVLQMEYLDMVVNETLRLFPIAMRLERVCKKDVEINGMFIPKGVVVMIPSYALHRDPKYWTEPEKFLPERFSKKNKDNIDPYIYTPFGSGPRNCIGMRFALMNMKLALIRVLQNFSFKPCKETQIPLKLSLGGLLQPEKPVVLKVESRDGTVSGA
# Sequence of Cytochrome P450 1A2 (Homo sapiens) (P05177 whole entry, looked up): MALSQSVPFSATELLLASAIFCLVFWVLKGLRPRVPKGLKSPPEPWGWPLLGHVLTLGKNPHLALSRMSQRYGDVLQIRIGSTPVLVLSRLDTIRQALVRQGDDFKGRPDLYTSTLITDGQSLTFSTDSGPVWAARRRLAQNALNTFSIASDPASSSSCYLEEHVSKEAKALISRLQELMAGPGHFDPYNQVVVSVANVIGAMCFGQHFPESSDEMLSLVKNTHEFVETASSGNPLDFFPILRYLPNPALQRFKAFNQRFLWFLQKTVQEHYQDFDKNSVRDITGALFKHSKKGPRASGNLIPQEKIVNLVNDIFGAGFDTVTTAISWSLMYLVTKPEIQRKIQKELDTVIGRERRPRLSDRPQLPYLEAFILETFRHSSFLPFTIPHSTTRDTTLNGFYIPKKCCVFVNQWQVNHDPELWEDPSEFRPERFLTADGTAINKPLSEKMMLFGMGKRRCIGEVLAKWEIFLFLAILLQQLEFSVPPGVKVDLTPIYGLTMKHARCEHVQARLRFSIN
# Sequence of Cytochrome P450 2D6 (Homo sapiens) (P10635 whole entry, looked up): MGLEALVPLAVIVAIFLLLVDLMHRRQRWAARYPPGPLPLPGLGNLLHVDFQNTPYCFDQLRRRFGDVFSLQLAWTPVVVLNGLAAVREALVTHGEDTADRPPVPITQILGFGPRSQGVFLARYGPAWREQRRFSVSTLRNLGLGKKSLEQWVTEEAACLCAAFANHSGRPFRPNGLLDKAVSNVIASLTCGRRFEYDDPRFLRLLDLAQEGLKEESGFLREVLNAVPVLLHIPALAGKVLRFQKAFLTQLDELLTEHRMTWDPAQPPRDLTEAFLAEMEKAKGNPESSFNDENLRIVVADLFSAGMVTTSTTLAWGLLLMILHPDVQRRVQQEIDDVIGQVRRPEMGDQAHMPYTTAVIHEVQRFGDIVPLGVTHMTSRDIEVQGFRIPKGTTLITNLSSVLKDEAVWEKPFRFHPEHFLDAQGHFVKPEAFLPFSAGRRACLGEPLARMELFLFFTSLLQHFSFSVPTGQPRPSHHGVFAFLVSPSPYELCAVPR
# Sequence of Cytochrome P450 2C19 (Homo sapiens) (P33261 whole entry, looked up): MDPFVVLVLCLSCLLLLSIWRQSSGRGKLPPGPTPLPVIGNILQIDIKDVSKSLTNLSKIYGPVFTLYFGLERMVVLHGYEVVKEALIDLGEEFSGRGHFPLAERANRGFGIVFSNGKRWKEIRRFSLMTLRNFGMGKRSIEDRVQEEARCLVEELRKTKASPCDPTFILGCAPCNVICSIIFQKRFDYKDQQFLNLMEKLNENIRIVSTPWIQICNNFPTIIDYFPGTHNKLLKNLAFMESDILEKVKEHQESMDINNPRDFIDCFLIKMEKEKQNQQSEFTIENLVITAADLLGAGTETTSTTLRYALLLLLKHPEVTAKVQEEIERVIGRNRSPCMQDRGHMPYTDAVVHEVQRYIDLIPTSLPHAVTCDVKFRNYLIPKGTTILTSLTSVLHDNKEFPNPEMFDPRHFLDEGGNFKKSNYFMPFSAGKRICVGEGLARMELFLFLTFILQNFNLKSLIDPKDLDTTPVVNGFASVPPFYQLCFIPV
# Sequence of Acetylcholinesterase (Homo sapiens) (P22303 whole entry, looked up): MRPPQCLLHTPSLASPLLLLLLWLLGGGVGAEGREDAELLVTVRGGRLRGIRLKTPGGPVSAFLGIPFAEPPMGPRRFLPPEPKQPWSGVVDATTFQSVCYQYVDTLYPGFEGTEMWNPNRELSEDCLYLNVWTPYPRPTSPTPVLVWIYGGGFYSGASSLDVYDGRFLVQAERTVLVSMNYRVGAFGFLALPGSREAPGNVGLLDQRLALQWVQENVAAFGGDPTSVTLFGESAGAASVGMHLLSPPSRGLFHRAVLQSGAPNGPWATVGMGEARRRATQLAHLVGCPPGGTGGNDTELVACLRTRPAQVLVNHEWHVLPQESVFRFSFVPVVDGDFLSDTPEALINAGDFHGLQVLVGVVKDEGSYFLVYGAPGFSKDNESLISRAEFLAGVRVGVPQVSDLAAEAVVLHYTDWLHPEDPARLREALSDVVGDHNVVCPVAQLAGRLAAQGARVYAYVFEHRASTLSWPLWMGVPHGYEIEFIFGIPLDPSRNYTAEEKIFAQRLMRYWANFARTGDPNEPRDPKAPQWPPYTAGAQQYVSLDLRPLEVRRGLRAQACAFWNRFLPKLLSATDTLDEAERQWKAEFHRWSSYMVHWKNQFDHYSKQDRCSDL
# Sequence of Cytochrome P450 2C9 (Homo sapiens) (P11712 whole entry, looked up): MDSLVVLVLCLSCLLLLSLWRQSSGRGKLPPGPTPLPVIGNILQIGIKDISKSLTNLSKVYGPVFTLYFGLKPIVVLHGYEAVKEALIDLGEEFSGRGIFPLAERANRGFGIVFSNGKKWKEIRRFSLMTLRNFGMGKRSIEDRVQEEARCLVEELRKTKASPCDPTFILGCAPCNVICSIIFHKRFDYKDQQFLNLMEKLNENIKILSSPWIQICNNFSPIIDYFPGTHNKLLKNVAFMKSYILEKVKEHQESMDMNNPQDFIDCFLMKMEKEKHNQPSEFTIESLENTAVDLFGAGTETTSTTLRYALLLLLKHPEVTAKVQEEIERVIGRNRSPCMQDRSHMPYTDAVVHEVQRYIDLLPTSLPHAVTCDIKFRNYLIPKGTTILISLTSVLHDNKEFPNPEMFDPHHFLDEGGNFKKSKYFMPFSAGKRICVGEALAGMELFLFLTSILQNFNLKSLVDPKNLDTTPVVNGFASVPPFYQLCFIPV
SMILES,Potency [1],outcome [2],outcome [3],Potency [4],Potency [5],max activation [6],Potency [7],Potency [8],Potency [9],Potency [10],Potency [11],Potency [12],Potency [13],Potency [14],Potency [15],Potency [16],Potency [17],Potency [18],Potency [19]
ClC1=C(Cl)C2(Cl)C(CBr)CC1(Cl)C2(Cl)Cl (configuration not stated),inactive,inactive,inactive,inactive,48.6 µM (active) and inactive,0.545% (inactive),inactive,inactive,inactive,inactive,inactive,inactive,inactive,inactive,inactive,inactive,inactive,,
Cn1c(CCCC(=O)O)nc2cc(N(CCCl)CCCl)ccc21,inactive,inactive,inactive,inactive,inactive,-0.144% (inactive),inactive,inactive,inactive,inactive,inactive,inactive,,inactive,inactive,inactive,inactive,inactive,
CC(C)c1ccc(O)cc1,inactive,inactive,,inactive,inactive,,,,inactive,,inactive,inactive,inactive,inactive,,22.4 µM (active),inactive,inactive,inactive
N#CN=C1SCCN1Cc1ccc(Cl)nc1,inactive,inactive,,inactive,,,,,35.6 µM (active),inactive,inactive,inactive,39.9 µM (active),inactive,,,inactive,inactive,inactive
C=C1C[C@@H]2[C@H](CC[C@]3(C)C(=O)CC[C@@H]23)[C@@]2(C)C=CC(=O)C=C12,inactive,inactive,inactive,inactive,26.6 µM (active),,inactive,,inactive,inactive,inactive,inactive,,4.36 µM (active),,inactive,inactive,inactive,
ClCCN1CCCC1,inactive,inactive,,inactive,inactive,,,,inactive,inactive,inactive,inactive,,,inactive,inactive,inactive,inactive,inactive
O=C1CCCCC1Cl (configuration not stated),inactive,inactive,,inactive,inactive,,,,inactive,,inactive,inactive,,40.4 µM (active),inactive,36 µM (active),inactive,inactive,inactive
O=C(Cl)CCl,inactive,inactive,inactive,inactive,inactive,,,,inactive,inactive,inactive,inactive,71.4 µM (active),,inactive,,inactive,inactive,

# — PubChem BioAssay (Tox21)
